In one experiment the target is T1, ELK1 (Homo sapiens, UniProt P19419 1-428).
T1 sequence: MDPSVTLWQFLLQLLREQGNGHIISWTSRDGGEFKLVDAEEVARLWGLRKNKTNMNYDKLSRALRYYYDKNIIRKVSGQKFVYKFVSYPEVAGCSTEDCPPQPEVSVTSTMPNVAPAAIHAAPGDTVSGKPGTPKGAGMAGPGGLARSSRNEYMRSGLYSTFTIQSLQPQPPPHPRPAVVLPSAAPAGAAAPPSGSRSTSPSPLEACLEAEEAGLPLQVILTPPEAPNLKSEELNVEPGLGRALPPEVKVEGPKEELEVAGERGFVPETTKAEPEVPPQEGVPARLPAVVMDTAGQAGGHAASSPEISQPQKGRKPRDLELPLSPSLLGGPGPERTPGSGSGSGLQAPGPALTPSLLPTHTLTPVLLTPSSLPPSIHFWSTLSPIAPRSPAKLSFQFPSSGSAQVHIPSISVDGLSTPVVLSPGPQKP
Put plainly: DAPPL (digital affinity profiling via proximity ligation, sequencing); 10 mM Tris-HCl pH 7.5, 50 mM NaCl, 1 mM DTT, 4% glycerol, room temperature, 30 min; GST-TFs on glutathione beads, 16-mer random dsDNA library, 0.1% formaldehyde crosslink after washing; high values mean tight binding. The settings on record: protein: recombinant; tags: N-terminal GST; dsDNA, one strand shown. Summed up:
(§1)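 Human transcription factors carrying a GST fusion were produced in yeast, bound to glutathione beads, tagged with DNA barcodes and pooled together with a tag-only sample. Each pool was held with 200 nmole of a random double-stranded 16-mer DNA library in Tris/NaCl/DTT/glycerol buffer for 30 min at room temperature, then washed, crosslinked in 0.1% formaldehyde, proximity-ligated with BsaI/T4 ligase (1 h, 37 °C), PCR-amplified and sequenced on an Illumina NextSeq500. Binding signal is the read frequency of each hexamer for a given factor divided by its frequency in the tag-only sample.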
Regarding ACTCTA, the binding signal was 1.46 fold enrichment (6-mer frequency, TF over GST control).

As for CCCTCC, the binding signal is 1.54 fold enrichment (6-mer frequency, TF over GST control).

For the sequence ATATTC, the binding signal was 1.2 fold enrichment (6-mer frequency, TF over GST control).

Turning to CGCTTA, the binding signal was 1.26 fold enrichment (6-mer frequency, TF over GST control).

For ACGTTA, the binding signal was 1.14 fold enrichment (6-mer frequency, TF over GST control).

In the case of GCCTTT, the binding signal was 1.3 fold enrichment (6-mer frequency, TF over GST control).

Take TTCGAG: the binding signal is 1.23 fold enrichment (6-mer frequency, TF over GST control).

CTGAGC: the binding signal was 1.15 fold enrichment (6-mer frequency, TF over GST control).

As to AATTCT, the binding signal is 1.22 fold enrichment (6-mer frequency, TF over GST control).

With CCTGAA, the binding signal is 1.39 fold enrichment (6-mer frequency, TF over GST control).

Regarding TAACTT, the binding signal is 1.39 fold enrichment (6-mer frequency, TF over GST control).

As to CTCATC, the binding signal was 1.36 fold enrichment (6-mer frequency, TF over GST control).

TCTCAT: the binding signal was 1.36 fold enrichment (6-mer frequency, TF over GST control).

In the case of TGATGA, the binding signal is 1.39 fold enrichment (6-mer frequency, TF over GST control).

With TTAAAT, the binding signal was 1.11 fold enrichment (6-mer frequency, TF over GST control).

Regarding TTTCAA, the binding signal is 1.23 fold enrichment (6-mer frequency, TF over GST control).

As to ATATGG, the binding signal is 1.31 fold enrichment (6-mer frequency, TF over GST control).

For ACTTGG, the binding signal was 1.19 fold enrichment (6-mer frequency, TF over GST control).

On to CACATT, for which the binding signal was 1.16 fold enrichment (6-mer frequency, TF over GST control).

With TCCTGA, the binding signal is 1.45 fold enrichment (6-mer frequency, TF over GST control).

In a further experiment the target is T2, GABPA (Homo sapiens, UniProt Q06546 1-454).
T2 sequence: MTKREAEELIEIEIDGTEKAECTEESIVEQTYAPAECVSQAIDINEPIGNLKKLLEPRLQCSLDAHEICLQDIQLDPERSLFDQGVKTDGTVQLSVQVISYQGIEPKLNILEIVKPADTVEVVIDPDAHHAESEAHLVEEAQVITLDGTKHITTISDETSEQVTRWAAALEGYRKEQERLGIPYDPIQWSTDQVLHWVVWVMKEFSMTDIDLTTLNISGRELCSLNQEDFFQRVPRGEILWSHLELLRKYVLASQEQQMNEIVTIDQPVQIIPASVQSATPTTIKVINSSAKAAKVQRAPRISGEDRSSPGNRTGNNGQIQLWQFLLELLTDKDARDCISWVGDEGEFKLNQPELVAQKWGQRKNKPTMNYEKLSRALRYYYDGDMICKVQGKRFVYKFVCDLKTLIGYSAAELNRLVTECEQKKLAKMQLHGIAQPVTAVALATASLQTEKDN
The experiment is described as above. The settings on record: protein: recombinant; tags: N-terminal GST; dsDNA, one strand shown. Summed up:
as §1
Regarding TTTGTG, the binding signal is 1.13 fold enrichment (6-mer frequency, TF over GST control).

In the case of AATTCA, the binding signal is 1.35 fold enrichment (6-mer frequency, TF over GST control).

For TTGCTC, the binding signal is 1.37 fold enrichment (6-mer frequency, TF over GST control).

In the case of CTAAAC, the binding signal was 1.23 fold enrichment (6-mer frequency, TF over GST control).

For TAGGCT, the binding signal was 1.3 fold enrichment (6-mer frequency, TF over GST control).

CCTCTG: the binding signal is 1.63 fold enrichment (6-mer frequency, TF over GST control).

Turning to TGTCTA, the binding signal is 1.12 fold enrichment (6-mer frequency, TF over GST control).

For TTCACC, the binding signal is 1.34 fold enrichment (6-mer frequency, TF over GST control).

Consider ATCTAC, for which the binding signal is 1.22 fold enrichment (6-mer frequency, TF over GST control).

For the sequence CACTAT, the binding signal is 1.31 fold enrichment (6-mer frequency, TF over GST control).

TAATCC: the binding signal was 1.25 fold enrichment (6-mer frequency, TF over GST control).

For the sequence AAAGAT, the binding signal is 1.21 fold enrichment (6-mer frequency, TF over GST control).

As to CGTCTT, the binding signal is 1.33 fold enrichment (6-mer frequency, TF over GST control).

Regarding ACTGAA, the binding signal is 1.24 fold enrichment (6-mer frequency, TF over GST control).

As to CTCCGC, the binding signal was 1.58 fold enrichment (6-mer frequency, TF over GST control).

Consider CAACTC, for which the binding signal was 1.3 fold enrichment (6-mer frequency, TF over GST control).

Regarding TACAAT, the binding signal is 1.32 fold enrichment (6-mer frequency, TF over GST control).

In the case of CCATCT, the binding signal was 1.32 fold enrichment (6-mer frequency, TF over GST control).

As to TCCCCG, the binding signal is 1.32 fold enrichment (6-mer frequency, TF over GST control).

For ACTCTA, the binding signal is 1.52 fold enrichment (6-mer frequency, TF over GST control).

As for CCCTCC, the binding signal was 1.5 fold enrichment (6-mer frequency, TF over GST control).

For ATATTC, the binding signal is 1.24 fold enrichment (6-mer frequency, TF over GST control).

For CGCTTA, the binding signal is 1.17 fold enrichment (6-mer frequency, TF over GST control).

In the case of ACGTTA, the binding signal was 1.11 fold enrichment (6-mer frequency, TF over GST control).

As to GCCTTT, the binding signal is 1.32 fold enrichment (6-mer frequency, TF over GST control).

Regarding TTCGAG, the binding signal was 1.31 fold enrichment (6-mer frequency, TF over GST control).

Regarding CTGAGC, the binding signal is 1.18 fold enrichment (6-mer frequency, TF over GST control).

For the sequence AATTCT, the binding signal was 1.38 fold enrichment (6-mer frequency, TF over GST control).

Consider CCTGAA, for which the binding signal is 1.39 fold enrichment (6-mer frequency, TF over GST control).

With TAACTT, the binding signal was 1.34 fold enrichment (6-mer frequency, TF over GST control).

CTCATC: the binding signal is 1.41 fold enrichment (6-mer frequency, TF over GST control).

Regarding TCTCAT, the binding signal was 1.34 fold enrichment (6-mer frequency, TF over GST control).

Turning to TGATGA, the binding signal was 1.46 fold enrichment (6-mer frequency, TF over GST control).

Take TTAAAT: the binding signal is 1.1 fold enrichment (6-mer frequency, TF over GST control).

With TTTCAA, the binding signal was 1.31 fold enrichment (6-mer frequency, TF over GST control).

With ATATGG, the binding signal was 1.28 fold enrichment (6-mer frequency, TF over GST control).

Take ACTTGG: the binding signal is 1.15 fold enrichment (6-mer frequency, TF over GST control).

CACATT: the binding signal is 1.2 fold enrichment (6-mer frequency, TF over GST control).

Regarding TCCTGA, the binding signal was 1.47 fold enrichment (6-mer frequency, TF over GST control).

Values taken from PMC7862700, “An all-to-all approach to the identification of sequence-specific readers for epigenetic DNA modifications on cytosine”.
